High-throughput results deposited in PubChem by National Center for Advancing Translational Sciences (NCATS).
In the library only some 2.4% were active in any assay of this set; here they are far more common.
WRN helicase inh: qHTS for Inhibitors of WRN Helicase. Bifunctional 3'-5' exonuclease/ATP-dependent helicase WRN (Homo sapiens), Q14191. WRN helicase unwinding, fluorescent forked duplex, kinetic. Potency, µM (doses to about 114 µM), for the others: at the highest dose activity change, negative = inhibition, hits mostly inhibitors. 360,000 compounds, 0.46% hits; further: on the % scale 0 is the no-effect control and ±100 the full control effect; nearly all actives have a fitted effect of over 55% in size
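Kinetic fluorescence helicase assay: unwinding of a quenched forked DNA duplex (100 nM final) with 2 mM ATP final raises red fluorescence (525/598 nm). Compounds sat 15 min at room temperature with 20 nM WRN beforehand.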
Pol iota inh: qHTS for Inhibitors of Polymerase Iota. DNA polymerase iota (Homo sapiens), Q9UNA4. Pol iota fluorescent replication assay, 10 min. Potency, µM (series often up to 115 µM), without a hit: at the highest dose activity, negative = inhibition, hits mostly inhibitors. 390,000 compounds, 1% hits. AID 588590, 2011
Target sequence (Q9UNA4 whole entry, looked up): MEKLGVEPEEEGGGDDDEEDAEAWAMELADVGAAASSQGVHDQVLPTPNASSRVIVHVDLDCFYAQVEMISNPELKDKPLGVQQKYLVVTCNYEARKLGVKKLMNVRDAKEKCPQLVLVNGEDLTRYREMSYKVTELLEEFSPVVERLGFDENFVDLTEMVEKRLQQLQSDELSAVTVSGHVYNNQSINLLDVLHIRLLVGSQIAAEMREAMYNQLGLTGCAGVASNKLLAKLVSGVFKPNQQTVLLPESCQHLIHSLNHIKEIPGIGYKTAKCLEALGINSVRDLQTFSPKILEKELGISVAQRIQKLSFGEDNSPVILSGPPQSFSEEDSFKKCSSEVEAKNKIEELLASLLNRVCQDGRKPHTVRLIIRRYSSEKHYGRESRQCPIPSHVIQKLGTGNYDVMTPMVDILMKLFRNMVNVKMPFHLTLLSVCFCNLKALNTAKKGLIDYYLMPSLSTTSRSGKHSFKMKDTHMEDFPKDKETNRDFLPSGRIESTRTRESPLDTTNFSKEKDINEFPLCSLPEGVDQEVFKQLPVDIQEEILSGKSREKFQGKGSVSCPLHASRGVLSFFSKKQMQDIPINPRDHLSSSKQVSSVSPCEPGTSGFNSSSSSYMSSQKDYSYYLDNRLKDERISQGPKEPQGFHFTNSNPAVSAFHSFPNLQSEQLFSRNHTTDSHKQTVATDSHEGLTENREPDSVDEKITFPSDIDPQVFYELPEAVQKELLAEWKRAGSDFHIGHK
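Fluorescent replication assay read twice, at 0 min and 10 min after adding 50 nM (final) substrate. Enzyme (10 nM) and compounds were first incubated 15 min at room temperature; enzyme-free buffer wells were negative controls.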
Pol eta inh: qHTS for Inhibitors of Polymerase Eta. DNA polymerase eta (Homo sapiens), Q9Y253. 390,000 compounds, 1.2% hits. Potency, µM (doses to about 114 µM), for the others: at the top dose activity change, negative = inhibition, most hits filed as inhibitors. recombinant Pol eta, fluorescent DNA replication assay; further: on the % scale 0 is the no-effect control and ±100 the full control effect
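Fluorescent replication assay: 50 nM final substrate added after a 15 min room-temperature compound preincubation with 10 nM enzyme. Signal taken at 0 min and again at 10 min.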
POLK inh: qHTS for Inhibitors of Polymerase Kappa | DNA polymerase kappa (Homo sapiens), Q9UBT6 | purified Pol kappa, fluorescent DNA synthesis assay, 10 min | Potency, µM (doses to about 107 µM), without a hit: at the top dose activity, negative = inhibition, usual class: inhibitors | 400,000 compounds, 0.53% hits; further: on the % scale 0 is the no-effect control and ±100 the full control effect
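Inhibition of 10 nM Pol kappa is measured by a fluorescent read-out at 0 and 10 min following addition of 50 nM substrate (final), with a 15-min room-temperature compound preincubation.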
Pol beta inh: qHTS Assay for Inhibitors of DNA Polymerase Beta; Pol beta primer extension/strand displacement, fluorescence kinetic; Potency, µM (doses to about 114 µM), for inactives: top-dose activity change, negative = inhibition, most hits filed as inhibitors; 340,000 compounds, 1.3% hits; AID 485314, 2010; further: on the % scale 0 is the no-effect control and ±100 the full control effect
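Pol beta (10 nM) was preincubated with compound for 15 min at room temperature. The reaction was then started with 50 nM substrate and read immediately and after a further 10 min at room temperature.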
FEN1 inhibitor: qHTS Assay for the Inhibitors of Human Flap endonuclease 1 (FEN1); P39748; Recombinant FEN1 flap cleavage, fluorescence, 15 min; Potency, µM (doses to about 114 µM), inactives show at the highest dose activity change, negative = inhibition, most hits filed as inhibitors; 390,000 compounds, 0.35% hits; AID 588795, 2011; further: on the % scale 0 is the no-effect control and ±100 the full control effect; nearly all actives have a fitted effect of over 65% in size
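Compounds are tested as a concentration series against 10 nM FEN1; after a 15 min room-temperature preincubation, 50 nM substrate starts cleavage, with plate reads at 0 and 15 min. Normalized responses are fitted by a Hill equation.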
PGK validate: qHTS for inhibitors of Phosphogylcerate Kinase: Hit Validation Screen; Potency, µM (top dose mostly 57.5 µM), for inactives: top-dose activity change, negative = inhibition, usual class: inhibitors; shares compounds with POLK inh; 500 compounds, 79% hits; TbPGK coupled GAPDH assay, Kinase-Glo luminescence; further: on the % scale 0 is the no-effect control and ±100 the full control effect; nearly all actives have a fitted effect of over 65% in size
Pol iota confirm: qHTS for Inhibitors of Polymerase Iota: Confirmatory Assay for Cherry-picked Compounds | shares compounds with POLK inh | AID 720496, 2013 | 1,500 compounds, 77% hits | Potency, µM, hits mostly inhibitors | Pol iota primer extension, TAMRA/BHQ fluorescence
The depositor's hits bear a star; i = inactive; ? = inconclusive; . = no result shown; [ ] = dose if it differs, or a comment. The call rests on the fitted dose curve; in most records, active means well fitted curve in the direction sought with a large enough effect; inconclusive means small, poorly fitted or top-dose-only effect, or another doubt; inactive means no such curve, though single readings can be large; an effect the other way counts as inactive or inconclusive. Potency means the concentration at half of the fitted maximal effect.

SMILES | WRN helicase inh | Pol iota inh | Pol eta inh | POLK inh | Pol beta inh | FEN1 inhibitor | PGK validate | Pol iota confirm
CCOc1cc(/C=N/NC(=O)c2nnn(-c3nonc3N)c2C)ccc1OCc1ccc(C)cc1 | -11.5%[11.6 µM] | . | 10µM* | . | . | . | . | 23.8*
N=C1C(c2nc(-c3cccc([N+](=O)[O-])c3)cs2)=C(O)CN1NC(=O)c1ccco1 | ? | 50.1µM* | 50.1µM* | ? | 0.1% | -21.5% | . | ?
Cn1c2c(c3cnc4cc(Cl)ccc4c31)CNCC2 | . | 16.0% | . | -13.7% | . | ? | . | .
O=C(CSc1nnc2scc(-c3ccccc3)n12)Nc1nsc(-c2ccccc2)n1 | ? | ? | ? | -22.6% | ? | ? | . | 37.7*
CCc1nn2c(=O)cc(COc3cccc(NC(=O)c4ccco4)c3)nc2s1 | -20.8% | 50.1µM* | ? | ? | ? | -21.1% | . | ?
NCCCN(Cc1ccccc1)c1ccc(Br)cn1 | . | 4.4% | . | -1.9% | . | -5.1% | . | .
O=C(Nc1ccc(Cc2ccc(NC(=O)Nc3cccnc3)cc2)cc1)Nc1cccnc1 | -9.6%[11.6 µM] | . | 44.7µM* | . | . | . | . | ?
CCOc1ccc(-c2c(C(=O)N/N=C/c3cccnc3)nnn2-c2nonc2N)cc1 | 6.7% | 22.4µM* | ? | ? | ? | -6.5% | . | ?
COc1ccc(OC)c(-c2c3cc(O)c(=O)cc-3oc3cc(O)c(O)cc23)c1 | 79.4µM* | ? | . | ? | 44.7µM* | 12.6µM* | 0.366µM* | .
Cc1c(Cl)c([N+](=O)[O-])nn1CCCC(=O)Nc1c(Cl)cccc1Cl | 7.8% | 19.4% | -8.2% | 2.0% | -27.1% | -1.5% | . | .
O=C(O)C1Nc2ccc(Br)cc2C2C=CCC12 (stereo not drawn) | 28.2µM* | ? | 3.16µM* | 10µM* | 1.58µM* | ? | 18.3µM* | .
N#CN=c1snc(-c2ccccc2)n1-c1ccc(Cl)cc1 | . | 14.2% | . | 1.9% | . | -6.7% | . | .
Cc1cccc(NC(=O)CSc2nc(C3CC3)nc3ccccc23)c1 | -5.4%[11.6 µM] | 22.4µM* | 39.8µM* | -5.6% | 22.4µM* | 4.9% | . | 67*
COc1ccccc1C(=O)Nc1nc2ccccc2s1 | 2.1% | ? | -5.1% | 14.1% | -27.0% | -11.2% | 16.3µM* | .
O=S1(=O)CCOCCCN1Cc1ccc(F)cc1 | . | 10.0% | . | -0.8% | . | -13.3% | . | .
NS(=O)(=O)c1ccc(NC(=O)/C=C/c2ccco2)cc1 | ? | 17.8µM* | 20µM* | 50.1µM* | 25.1µM* | -25.3% | 8.19µM* | .
O=C(CSc1nnc(COc2ccccc2Cl)o1)NC(=O)NCc1ccco1 | -7.7%[11.6 µM] | 39.8µM* | 50.1µM* | ? | 14.1µM* | -10.6% | . | 67*
Cc1cc(NC(=O)c2cncc(Br)c2)ccc1NC(=O)c1cc2ccccc2o1 | -11.3%[11.6 µM] | ? | 50.1µM* | -11.7% | ? | 0.0% | . | ?
O=C(CSc1ncc(S(=O)(=O)c2ccc(Cl)cc2)c(=O)[nH]1)Nc1ccc2c(c1)OCCO2 | . | -18.0% | 3.6% | 1.7% | ? | -9.2% | . | .
CCN(CC)c1ccc2nc3ccccc3[n+](CC)c2c1 | ? | ? | ? | -34.5% | ? | ? | 32.6µM* | .
CCOc1cc(N2CCOCC2)c(OCC)cc1NC(=O)c1cc(-c2ccco2)nc2ccccc12 | -34.6% | ? | 79.4µM* | 4.0%[60.1 µM] | ? | -3.1% | . | ?
O=C(Cn1c(=O)n2nc(-c3cccc(F)c3)nc2c2ccccc21)N1CCN(c2ccccc2F)CC1 | . | 25.0% | -13.0% | 3.5%[60.1 µM] | 0.0% | -3.2% | . | .
CNc1ccc(/C=C/c2ccnc3ccccc23)cc1 | . | 22.1% | . | 5.5% | . | -35.2% | . | .
CC[C@H](C)[C@H](NC(=O)[C@H](C)NC(=O)[C@@H](N)C(C)C)C(=O)N[C@H](C(=O)N[C@H](C(=O)N[C@@H](CC(C)C)C(=O)N[C@H](C(=O)N[C@@H](CCCCN)C(=O)O)C(C)C)C(C)C)[C@@H](C)O | . | . | . | -5.8%[60.1 µM] | . | . | . | .
Cc1ccc(NC(=O)c2sccc2C)nc1 | 12.0% | 9.0% | -7.6% | 3.1% | 8.9% | -0.4% | 13µM* | .
SMILES | WRN helicase inh | Pol iota inh | Pol eta inh | POLK inh | Pol beta inh | FEN1 inhibitor | PGK validate | Pol iota confirm
CC(C)CCN1CCN(Cc2ccc3nsnc3c2)CC1CCO (stereo not drawn) | -10.1% | 25.1% | -2.3% | -17.9% | -1.4% | 5.4% | -7.5% | .
COc1ccc(NC(=O)c2oc3ccccc3c2NC(=O)C23CC4CC(CC(C4)C2)C3)cc1 | . | 23.1% | -17.8% | -4.9% | 33.6% | -15.9% | . | .
Cn1c2c(c3cnc4cc(Cl)ccc4c31)CN(Cc1ccc(Cl)cc1)CC2 | . | 101.1% | . | -36.2% | . | -1.0% | . | .
CNCc1ccccc1Sc1ccc(O)c(O)c1 | ? | 28.2µM* | -6.3% | 79.4µM* | ? | ? | . | 75.2*
N#CNc1nc(O)cc(=O)[nH]1 | -34.7% | ? | ? | 79.4µM* | -25.9% | ? | ? | .
CS(=O)(=O)NCCSCc1ccco1 | ? | ? | 70.8µM* | ? | 39.8µM* | -2.8% | 20.6µM* | .
O=C(NCc1ccccc1)c1ccc(NC(=O)C2CCCC2)cc1 | 1.0% | 35.9% | -17.7% | -0.2% | . | 16.2% | 1.4% | .
CC(=O)Nc1sc2c(c1C#N)CCN(Cc1ccccc1)C2 | 0.6% | 59.1% | -15.4% | -10.9% | -1.8% | 0.0% | . | .
C#CCOCCOCCOCCNc1nc(N2CCN(C(=O)CCCCCCCCCCNC(=O)[C@H](CCCCN)n3cc(CCCC(=O)O)nn3)CC2)nc(N2CCN(C(=O)CCCCCCCCCCNC(=O)[C@H](CCCCN)n3cc(CCCC(=O)O)nn3)CC2)n1 | 0.6% | ? | -19.2% | -6.6% | . | 5.3% | . | .
O=C1Nc2ccccc2/C1=N/N=C/c1ccc(-c2ccc([N+](=O)[O-])cc2)o1 | -35.8%[57.1 µM] | 31.4% | ? | 5.8% | -19.3% | -8.8% | . | ?
CCCCCCCCCCCCCC(=O)N[C@H](C)[C@@H](O)c1ccccc1 | . | . | . | 3.3%[19.4 µM] | . | . | . | .
Cc1ccc(OCC(=O)N(C)CC(=O)NCc2ccco2)c(Br)c1 | ? | ? | 14.1µM* | 79.4µM* | . | 4.9% | 20.6µM* | .
